PubChem BioAssay (EPA / NIEHS)
Active and inactive are the calls of the source. Rule for the calls: active = hit-call score of the fitted dose curve at least 0.9, where 1 is the maximum; inactive = score below 0.9.

How the values were obtained:
[1] = APR_HepG2_CellLoss_72hr: Apredica 72-hour HepG2 Assay for Cell Loss (AID 2282915); conditions: high-content imaging
Method in brief: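 Cell number comes from Hoechst 33342-labelled nuclei, imaged at 20x after 3.7% formaldehyde fixation. Dosing was 0.39–200 uM, ten concentrations in duplicate, 0.5% DMSO final, for 72 h. Bidirectional fit relative to DMSO baseline.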

[2] = APR_HepG2_P-H2AX_72hr: Apredica 72-hour HepG2 Assay for H2AX Phosphorylation (AID 2282916); conditions: imaging, actives raise or lower the signal;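 note: phospho-histone H2A.x immunostain intensity per cell marking DNA damage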
Method in brief: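 HepG2 cells treated 72 h at 0.39–200 uM, 0.5% DMSO final, duplicates. Formaldehyde-fixed, Triton-permeabilised, immunostained for phospho-H2A.x with Hoechst; fluorescence imaged at 20x, bidirectional fit versus DMSO.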

[3] = APR_HepG2_MitoMembPot_72hr: Apredica 72-hour HepG2 Assay for Mitochondrial Membrane Potential (AID 2282917); conditions: imaging, actives raise or lower the signal
Method in brief: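 Membrane potential read by MitoTracker Red CMXRos (250 nM, 30 min, pre-fixation) fluorescence imaging of HepG2 after 72 hr exposure. Ten concentrations, 0.39–200 uM, duplicate wells, 0.5% DMSO; fitted in both directions against DMSO baseline.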

[4] = APR_HepG2_MitoticArrest_72hr: Apredica 72-hour HepG2 Assay for Mitotic Arrest (AID 2282918); conditions: high-content imaging, actives raise or lower the signal
Method in brief: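 Using high-content imaging of fixed HepG2 cells, phospho-histone H3 signal was measured following a 72 hr incubation with ten-point compound dilutions up to 200 uM. DMSO served as the negative control and baseline for bidirectional curve fitting.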

[5] = APR_HepG2_MicrotubuleCSK_72hr: Apredica 72-hour HepG2 Assay for Microtubule CSK Stabilty (AID 2282919); conditions: HepG2 microtubule cytoskeleton, high-content imaging, actives raise or lower the signal
Method in brief: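 Read-out is tubulin fluorescence intensity from high-content imaging of HepG2 cells, with nuclei identified by Hoechst 33342. Treatment lasts 72 h at 0.39–200 uM, and curves are fitted bidirectionally against the DMSO negative control.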

[6] = APR_HepG2_P-H2AX_24hr: Apredica 24-hour HepG2 Assay for H2AX Phosphorylation (AID 2282920); conditions: high-content imaging, actives raise or lower the signal
Method in brief: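 Human HepG2 liver cells, treated 24 hr with test chemicals (0.39–200 uM, final DMSO 0.5% v/v), are fixed and co-stained for phospho-H2A.x and c-Jun with Hoechst. Imaged intensity is fitted in both directions against DMSO controls.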

[7] = APR_HepG2_StressKinase_72hr: Apredica 72-hour HepG2 Assay for Stress Kinase (AID 2282921); conditions: HepG2 stress kinase (phospho-c-Jun) imaging, actives raise or lower the signal
Method in brief: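 HepG2 cells treated 72 hr with 0.39–200 uM compound, 0.5% v/v DMSO, duplicate wells. After formaldehyde fixation and Triton permeabilization, stained with anti-phospho-c-Jun (1:500) and Cy3 secondary, imaged at 20x. Fitted in both directions against DMSO.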

[8] = APR_HepG2_p53Act_72hr: Apredica 72-hour HepG2 Assay for p53 Activation (AID 2282923); conditions: high-content imaging, actives raise or lower the signal;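 note: average cellular p53 protein immunofluorescence intensity in HepG2 cells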
Method in brief: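 HepG2 cells exposed 72 h to 0.39–200 uM in 0.5% DMSO, duplicates. Fixed, permeabilized cells immunostained for p53 (Cy5) with Hoechst; imaged at 20x, fluorescence analyzed bidirectionally against DMSO.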

[9] = APR_HepG2_NuclearSize_72hr: Apredica 72-hour HepG2 Assay for Nuclear Size (AID 2282925); conditions: high-content imaging, actives raise or lower the signal
Method in brief: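 HepG2; cpd 0.39–200 uM, 10 conc, duplicate; 72 h; DMSO 0.5% v/v; fix 3.7% formaldehyde 30 min RT; Triton permeabilization; Hoechst 2 ug/mL; HCS imaging 20x; nuclear diameter; gain/loss fit vs DMSO.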

[10] = target: CCAAT/enhancer-binding protein beta (Homo sapiens) (UniProt P17676); test: ATG_C_EBP_CIS: Attagene CIS-FACTORIAL HepG2 Assay for human CCAAT/Enhancer Binding Protein (C/EBP) beta (AID 2282927); conditions: HepG2 Attagene cis-factorial transcription factor reporter; actives raise or lower the signal
CCAAT/enhancer-binding protein beta (Homo sapiens), sequence (P17676 whole entry, looked up): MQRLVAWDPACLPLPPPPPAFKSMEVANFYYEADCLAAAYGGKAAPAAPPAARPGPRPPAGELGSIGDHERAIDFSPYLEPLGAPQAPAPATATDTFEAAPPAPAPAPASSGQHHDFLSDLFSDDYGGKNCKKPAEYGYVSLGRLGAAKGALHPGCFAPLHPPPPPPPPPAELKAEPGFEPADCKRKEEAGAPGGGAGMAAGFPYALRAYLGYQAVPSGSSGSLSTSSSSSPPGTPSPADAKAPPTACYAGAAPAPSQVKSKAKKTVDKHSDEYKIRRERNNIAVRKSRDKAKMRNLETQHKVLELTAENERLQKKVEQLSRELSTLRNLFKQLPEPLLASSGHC
Method in brief: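 Changes in reporter mRNA, rather than exogenous chimeric receptor activity, reflect native C/EBP signalling in transfected HepG2 cells dosed for 24 h; transcripts are detected by RT-PCR and capillary electrophoresis.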

[11] = ATG_CMV_CIS: Attagene CIS-FACTORIAL HepG2 Assay for human CMV (Internal Marker) (AID 2282928); conditions: HepG2 CMV promoter reporter, transcription factor profiling; actives raise or lower the signal;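 note: endpoint acts as a background internal control marker rather than a target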
Method in brief: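 HepG2 cells transiently transfected with multiple cis-regulated reporter units; 24 h compound exposure. Reporter mRNA quantified by RT-PCR, 6-FAM primer-extension labeling, HpaI digestion and capillary electrophoresis; bidirectional fitting against DMSO baseline.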

[12] = ATG_DR4_LXR_CIS: Attagene CIS-FACTORIAL HepG2 Assay for human Liver X Receptor (LXR), DR4 submotif (AID 2282929); conditions: HepG2 Attagene DR4 cis-reporter, mRNA transcription; actives raise or lower the signal
Method in brief: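 After transient transfection with multiplexed cis-promoter reporter units, HepG2 cells received test chemicals for 24 h. Reporter mRNA induction, detected by fluorescence after RT-PCR and capillary electrophoresis, was scored relative to DMSO.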

[13] = target: Aryl hydrocarbon receptor (Homo sapiens) (UniProt P35869); test: ATG_Ahr_CIS: Attagene CIS-FACTORIAL HepG2 Assay for human Aryl Hydrocarbon Receptor (Ahr) (AID 2282930); conditions: HepG2 AhR cis-factorial reporter transcription; actives raise or lower the signal
Aryl hydrocarbon receptor (Homo sapiens), sequence (P35869 whole entry, looked up): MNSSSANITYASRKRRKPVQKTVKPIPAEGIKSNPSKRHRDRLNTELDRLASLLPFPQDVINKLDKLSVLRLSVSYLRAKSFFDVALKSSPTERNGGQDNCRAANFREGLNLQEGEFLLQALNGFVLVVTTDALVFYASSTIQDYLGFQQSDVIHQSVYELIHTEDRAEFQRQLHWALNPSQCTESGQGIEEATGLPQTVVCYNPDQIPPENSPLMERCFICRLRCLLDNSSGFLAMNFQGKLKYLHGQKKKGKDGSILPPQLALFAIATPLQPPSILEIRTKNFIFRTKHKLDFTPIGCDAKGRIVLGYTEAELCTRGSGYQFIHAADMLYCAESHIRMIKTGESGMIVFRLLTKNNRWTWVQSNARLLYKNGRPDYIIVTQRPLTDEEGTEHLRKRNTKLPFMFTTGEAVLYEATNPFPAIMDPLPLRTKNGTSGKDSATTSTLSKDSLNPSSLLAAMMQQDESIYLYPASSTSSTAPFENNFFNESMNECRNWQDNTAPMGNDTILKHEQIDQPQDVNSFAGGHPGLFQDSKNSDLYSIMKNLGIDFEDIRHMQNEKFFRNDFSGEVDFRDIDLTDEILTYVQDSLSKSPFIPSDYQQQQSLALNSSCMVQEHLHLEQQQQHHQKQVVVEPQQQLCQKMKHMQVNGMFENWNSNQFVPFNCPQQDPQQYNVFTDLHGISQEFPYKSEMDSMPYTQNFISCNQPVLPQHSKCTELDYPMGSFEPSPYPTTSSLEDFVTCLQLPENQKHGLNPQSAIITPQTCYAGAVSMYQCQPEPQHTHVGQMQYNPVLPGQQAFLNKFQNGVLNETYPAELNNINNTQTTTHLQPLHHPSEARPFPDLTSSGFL
Method in brief: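 HepG2, transient MRTU (cis) transfection, 24 h exposure. RNA → cDNA → PCR → 6-FAM primer extension → HpaI 2 h 37 C → CE. Fit: bidirectional, DMSO baseline.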

[14] = ATG_AP_1_CIS: Attagene CIS-FACTORIAL HepG2 Assay for human Activator Protein 1 (AP-1) (AID 2282931); conditions: HepG2 Attagene cis-factorial AP-1 reporter mRNA; actives raise or lower the signal
Method in brief: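 After 24 h incubation with test chemical, RNA from transfected HepG2 cells was reverse-transcribed, amplified, fluorescently labelled and digested before capillary electrophoresis. Reporters were driven by cis-regulatory promoters; activity fitted bidirectionally versus DMSO.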

[15] = ATG_AP_2_CIS: Attagene CIS-FACTORIAL HepG2 Assay for human Activator Protein 2 (AP-2) (AID 2282932); conditions: HepG2 AP-2 cis-reporter, Attagene transcription factor profiling; actives raise or lower the signal
Method in brief: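 HepG2, transient MRTU transfection, cis-regulated reporters; 24 h compound exposure; RNA isolated, RT-PCR, 6-FAM labelling, HpaI digest, CE fluorescence. DMSO = negative control/baseline, bidirectional fit.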

[16] = target: Retinoic acid receptor alpha (Homo sapiens) (UniProt P10276); test: ATG_DR5_RAR_CIS: Attagene CIS-FACTORIAL HepG2 Assay for human Retinoic Acid Receptor Alpha (RARE), DR5 submotif (AID 2282934); conditions: HepG2 Attagene cis-factorial RARE DR5 reporter, mRNA; actives raise or lower the signal
Retinoic acid receptor alpha (Homo sapiens), sequence (P10276 whole entry, looked up): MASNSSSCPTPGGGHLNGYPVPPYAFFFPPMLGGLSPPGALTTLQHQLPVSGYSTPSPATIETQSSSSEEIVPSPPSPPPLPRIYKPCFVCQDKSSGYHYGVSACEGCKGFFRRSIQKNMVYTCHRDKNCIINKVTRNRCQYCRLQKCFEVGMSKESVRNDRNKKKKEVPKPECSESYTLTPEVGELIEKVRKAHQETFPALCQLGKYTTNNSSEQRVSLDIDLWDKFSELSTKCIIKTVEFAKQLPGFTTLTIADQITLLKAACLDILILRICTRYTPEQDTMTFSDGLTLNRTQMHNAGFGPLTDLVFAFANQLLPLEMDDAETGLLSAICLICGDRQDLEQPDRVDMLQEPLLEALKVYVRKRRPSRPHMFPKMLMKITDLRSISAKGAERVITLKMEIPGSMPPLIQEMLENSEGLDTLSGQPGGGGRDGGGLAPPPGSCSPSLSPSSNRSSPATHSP
Method in brief: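 HepG2, transient cis-reporter transfection, 24 h exposure. mRNA readout: RT-PCR, FAM label, HpaI cut, capillary electrophoresis. DMSO baseline, gain/loss fitting.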

[17] = APR_HepG2_MitoMass_72hr: Apredica 72-hour HepG2 Assay for Mitochondrial Mass (AID 2282924); conditions: high-content imaging, actives raise or lower the signal;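 note: MitoTracker Red CMXRos stain intensity per cell imaged as mitochondrial mass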
Method in brief: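 HepG2, 72 hr cmpd, 10 conc 0.39–200 uM in dup, DMSO 0.5% v/v. MitoTracker Red CMXRos 250 nM 30 min pre-fix; formaldehyde 3.7% fix 30 min RT. HCS imaging, gain/loss fit vs DMSO.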

[18] = ATG_CRE_CIS: Attagene CIS-FACTORIAL HepG2 Assay for human cAMP Responsive Element (CRE) binding protein 3 (AID 2282926); conditions: HepG2 CRE cis-reporter, Attagene multiplexed mRNA; actives raise or lower the signal
Method in brief: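 Transfected HepG2 were treated for 24 hours, then RNA was extracted and reporter cDNA amplified with sequence-specific primers. Labelled fragments were separated by capillary electrophoresis, and the CRE signal was fitted bidirectionally with DMSO as baseline.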

[19] = ATG_BRE_CIS: Attagene CIS-FACTORIAL HepG2 Assay for human Bone Morphogenetic Protein (BMP) Response Element (BRE) (AID 2282933); conditions: HepG2 BMP response element reporter, Attagene transcription factor profiling; actives raise or lower the signal
Method in brief: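 Fluorescence-labelled reporter cDNA fragments, separated by capillary electrophoresis, gave the signal for this component of a 52-readout multiplex. HepG2 cells were transfected, exposed to chemicals for 24 h, and compared with DMSO using bidirectional fitting.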

[20] = APR_HepG2_StressKinase_24hr: Apredica 24-hour HepG2 Assay for Stress Kinase (AID 2282922); conditions: HepG2 stress kinase (phospho-c-Jun) imaging, actives raise or lower the signal
Method in brief: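 HepG2, 24 hr dosing, 0.39–200 uM in duplicate, 0.5% DMSO; formaldehyde fix (3.7%), 0.5% Triton X-100; anti-phospho-c-Jun + Cy3 secondary, Hoechst counterstain; ArrayScan imaging; bidirectional curve fit vs DMSO baseline.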

Measured: AC50

C1CCC(SSC2CCCCC2)CC1
active: [1] 97.4 µM | [6] 113 µM | [7] 108 µM | [8] 148 µM | [11] 65.6 µM | [13] 66.3 µM | [14] 125 µM
not listed: [17] | [18] | [19] | [20]
inactive: all other assays above

C=CCc1ccc(O)c(OC)c1
active: [3] 68.6 µM | [11] 80.2 µM
not listed: [10] | [20]
inactive: all other assays above

NCC1(Cc2noc(=O)[nH]2)CCCCC1
not listed: [6] | [10]
inactive: all other assays above
